PrPC TRFRET: inhibitors of human cell surface prion protein PrPC. P04156. TR-FRET read-out. inhibition, % at 13.8 µM. 370,000 tested, 0.43% active. AID 720596; in the data active = inhibition above about 24%; note: 0% = median of the test wells and 100% = reference compound wells
PfHsp40 rescue: compounds rescuing yeast from Plasmodium falciparum HSP40 toxicity | S. cerevisiae expressing PfHsp40, growth rescue, ATP luminescence | growth rescue, % at 12.5 µM | 340,000 tested, 0.68% active; in the data active = growth rescue above about 28%, passing the limit was not always enough;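 note: yeast W303a lacking pdr1 and pdr3 grown in galactose medium; growth measured after three days at 30 °C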
GDH-TPI counter-1: inhibits GDH-TPI coupling enzymes, artifact for Mtb FBA screen; GDH-TPI coupled enzyme counterscreen, NADH absorbance; 360,000 tested, 1.2% active; AID 588335; inhibition, % at 4.8 µM; in the data active = inhibition above about 30%;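 note: 0% = DMSO wells and 100% = wells lacking the enzyme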
PrP UTR inh: suppresses PrP 5' UTR mRNA reporter expression | cell-based PrP 5' UTR mRNA reporter, plate reader | inhibition, % (concentration not given with the values) | 340,000 tested, 0.35% active; in the data active = inhibition above about 52%; note: 0 = median of the neutral control wells
BJeLR viability: BJeLR cell viability loss | BJeLR (HRASV12) viability, CellTiter-Glo ATP luminescence, 48 h | inhibition, % (test concentration not listed) | 300,000 tested, 0.17% active | AID 1554; in the data active = inhibition above about 50%
FBA Mtb inh: inhibitors of M. tuberculosis fructose-bisphosphate aldolase; P9WQA3; purified M. tuberculosis FBA, fluorescence read-out; inhibition, % at 1 µM; 360,000 tested, 2.3% active; AID 588726;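 note: 0% = vehicle and 100% = reference inhibitor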
Target sequence (P9WQA3 whole entry, looked up): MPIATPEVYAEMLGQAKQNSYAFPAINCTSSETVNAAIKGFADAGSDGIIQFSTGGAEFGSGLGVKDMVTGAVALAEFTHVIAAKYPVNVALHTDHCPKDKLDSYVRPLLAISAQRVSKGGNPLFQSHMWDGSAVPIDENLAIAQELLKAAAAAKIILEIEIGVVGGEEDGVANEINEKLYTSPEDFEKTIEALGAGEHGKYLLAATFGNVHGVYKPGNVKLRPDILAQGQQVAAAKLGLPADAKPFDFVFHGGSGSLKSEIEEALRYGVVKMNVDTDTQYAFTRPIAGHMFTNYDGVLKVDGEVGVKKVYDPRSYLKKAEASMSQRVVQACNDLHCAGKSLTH
Mtb FBA confirm: confirmation of M. tuberculosis fructose-bisphosphate aldolase inhibitors | shares compounds with FBA Mtb inh | purified M. tuberculosis FBA, fluorescence read-out | inhibition, % at 1 µM | 5,600 tested, 78% active | AID 651616;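 note: 0% = vehicle wells and 100% = reference inhibitor wells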
GDH-TPI counter-2: counter-screen for M. tuberculosis FBA inhibitors: GDH-TPI coupled enzyme inhibition; 5,600 tested, 81% active; inhibition, % at 1 µM; AID 652141; shares compounds with FBA Mtb inh; GDH-TPI coupled enzyme counterscreen, fluorescence; in the data active = inhibition above about 10%
GDH-TPI DR: counter-screen for M. tuberculosis FBA inhibitors: GDH-TPI dose response | shares compounds with FBA Mtb inh | GDH-TPI coupled enzyme assay, fluorescence, artifact counterscreen | IC50, µM | 170 tested, 79% active | AID 652145; call rule not given here
An asterisk follows results filed as active; · = no result shown; + = active, no number. Hits are enriched below; roughly 4.5% of the tested compounds scored in any of these assays. Cut-off read from the data, not from the text of the source, unless noted: active = inhibition above about 27%; inactive = the rest.

SMILES	PrPC TRFRET	PfHsp40 rescue	GDH-TPI counter-1	PrP UTR inh	BJeLR viability	FBA Mtb inh	Mtb FBA confirm	GDH-TPI counter-2	others
CCOc1ccc(S(=O)(=O)NCC2CCCO2)c2cccnc12 (stereo not given)	-3	15	1	-10	4	28*	+	+
NC(=O)c1c(NC(=O)C(=O)N2CCOCC2)sc2c1CCC2	6	-1	20	-8	2	33*	117*	89*
CCOC(=O)c1nc(N)c(C(=O)OCC)[nH]1	2	1	6	-6	-3	59*	198*	166*
O=C(CCC1CCCN(C(=O)C2=CCCC2)C1)N1CCN(c2ccccn2)CC1 (stereo not given)	-2	1	5	-4	0	41*	1	-3
COc1ccc2c(c1)CCC1(C)CC(=O)C=C21 (stereo not given)	-5	·	37*	·	·	39*	46*	45*
CN(C)c1ccc(/C=N/NC(=O)c2ccccn2)cc1	-4	2	25	-10	11	0	·	·
COc1ccc2oc(C(=O)OCC(=O)NCC3CCCO3)c(C)c2c1 (stereo not given)	-3	0	9	-5	-14	36*	91*	81*
Cc1cccc(Nc2nc3c(s2)CCCC3)c1	3	1	-2	-114	-16	-1	·	·
Cc1c(NS(=O)(=O)c2cc3c(cc2Br)CCN3C(=O)C2CC2)c(=O)n(-c2ccccc2)n1C	-4	·	·	·	·	·	·	·
CC(C)(C)C(=O)OC12CCCN(C1)/C(=C/c1ccc(Cl)cc1)C2 (stereo not given)	-7	·	·	·	·	·	·	·
O=C1NC(c2ccc3c(c2)OCO3)Nc2ccccc21 (stereo not given)	7	0	8	-59	-5	20	·	·
CCCCCCOc1ccc(/C(N)=N/O)cc1	3	0	0	-75	-1	2	·	·
CC1(C)CCC[C@]2(C)[C@H]3CC(=O)O[C@]3(C)CC[C@@H]12	0	-2	-3	-5	-7	91*	197*	147*
COc1ccccc1C(=O)N1CCCC(c2nc(-c3cccs3)no2)C1 (stereo not given)	1	·	·	·	·	·	·	·
COCC(=O)Nc1nc2n(n1)C(c1ccccc1)CC(c1ccc(OC)cc1)N2 (stereo not given)	3	0	6	-2	-2	54*	50*	31*
Cc1ccc2nc(Cl)cc(=O)n2c1	-10	0	26	-22	·	45*	130*	88*
CC[C@H](CCCCCCCn1ccc2ccccc21)CCC(=O)N(c1ccccc1)c1ccccc1	-6	·	·	·	·	·	·	·
CC(C)N1CCC1(C)C(=O)Nc1cccc(C#N)c1 (stereo not given)	2	·	0	·	·	-1	·	·
C=CCN(Cc1ccc2c(c1)OCO2)C(C#Cc1ccccc1)c1ccccc1C(F)(F)F (stereo not given)	-3	·	·	·	·	·	·	·
CCC(C)n1c(-c2cccs2)nc2nc3ccccc3nc21 (stereo not given)	-11	-1	13	3	-8	53*	102*	76*
CN(C)CCCNC(=O)N1c2ccccc2Sc2ccccc21	-6	-2	-14	-18	2	59*	+	+
CC(=O)Nc1cc(-c2cccc(C)c2)cn2c(-c3ccc(S(C)(=O)=O)cc3)cnc12	-5	·	14	·	·	35*	1	-3
CCc1c(C)c2ccc(OCC(=O)N(C)C)c(C)c2oc1=O	-1	0	3	-46	1	76*	+	+
CC1(C)NC(=O)N(CC(=O)Nc2ccc(-n3cnnn3)cc2)C1=O	3	0	8	-1	·	3	·	·
CCN(C(=O)c1coc(=O)c(Br)c1)c1ccc2c(c1)OCO2	-8	-1	24	-38	-3	80*	+	183*
SMILES	PrPC TRFRET	PfHsp40 rescue	GDH-TPI counter-1	PrP UTR inh	BJeLR viability	FBA Mtb inh	Mtb FBA confirm	GDH-TPI counter-2	others
O=c1nc(-c2ccccc2)n(-c2ccccc2)[nH]1	0	1	-4	-20	-3	39*	157*	129*
CC(C)C[C@H]1COc2cc(Br)ccc2S(=O)(=O)N1Cc1cn(Cc2ccco2)nn1	6	·	·	·	·	·	·	·
CCCc1cc(=O)oc2cc(OCC(=O)NCCc3c[nH]c4ccccc34)ccc12	5	1	28	-19	7	4	·	·
O=C(N/N=C(\c1ccccc1)c1cccnc1)c1ccc(O)cc1	1	-1	8	-13	5	2	·	·
CCCc1cc(NCCCN2CCOCC2)n2c(nc3ccccc32)c1C#N	-10	-1	4	-5	0	101*	54*	41*
O=C1[C@@H]2CSCCS(=O)(=O)N2C(=O)N1C1CCCCC1	0	·	·	·	·	·	·	·
CCOC(=O)c1ccccc1NC(=O)COC(=O)CSCC(=O)Nc1cc(C)on1	-5	0	2	-27	-8	1	·	·
CCOc1cc(C(=S)N2CCOCC2)ccc1OC(=O)c1cc(OC)c(OC)c(OC)c1	-7	-1	-6	-12	23	3	·	·
CSc1nccc(Oc2ccccc2Cl)n1	8	·	-4	·	-1	110*	13	8	GDH-TPI DR=>10
CCc1ccccc1NC(=O)CNC(=O)c1cc(C2CC2)nc2c1cnn2C(C)C	-4	1	5	-9	·	37*	+	+
O=C(CC[C@H]1O[C@@H](n2ccc(=O)[nH]c2=O)[C@H](O)[C@@H]1O)N[C@H](Cc1ccccc1)C(=O)NCCCc1ccccc1	-7	·	·	·	·	6	·	·
COC(=O)C1=CN(C2CC2)C=C(C(=O)OC)C1c1ccc(C(=O)OC)cc1	-3	-1	-1	-7	2	44*	-1	-2
O=C(NCCO)c1cccc(-c2cccc3nncn23)c1	2	·	7	·	·	75*	72*	42*
O=C(Nc1cccc(C(=O)O)c1)/C(=C/c1cccc([N+](=O)[O-])c1)NC(=O)c1cccc(Br)c1	-8	-1	-4	8	-4	6	·	·
COC(=O)C1=CNC=C(C(=O)OC)C1c1cccc2ccccc12	-5	1	-3	-18	-18	26	·	·
CCN(C(=O)C1CC1)C1CCS(=O)(=O)C1 (stereo not given)	0	0	-6	2	-1	35*	121*	106*
O=C1NC(c2ccc3ccccc3c2)Nc2ccccc21 (stereo not given)	-1	·	8	·	·	50*	71*	87*
COc1ccccc1N1C(=O)c2ccccc2NC1c1cc(OC)c(OC)c(OC)c1 (stereo not given)	7	0	15	-27	19	55*	96*	65*
